From ChEMBL document CHEMBL4513149, “CO-ADD screening of MMV (CH) - MMV compounds” (2021)
Measured potencies and affinities stand elsewhere.

Key:
Staphylococcus aureus = conditions: Concentration 20 uM; ASSAY_TEST Inhibition of Bacterial Growth; detection method Absorption (OD600); MEDIA CAMHB; plate type 384well; NBS; CORNING #3640; time 18 hr
Escherichia coli = conditions: Concentration 20 uM; ASSAY_TEST Inhibition of Bacterial Growth; detection method Absorption (OD600); MEDIA CAMHB; plate type 384well; NBS; CORNING #3640; time 18 hr

## COc1ccc2nc(C)cc(OCC(=O)NCc3ccccc3)c2c1
Staphylococcus aureus
  Inhibition: 12.19%
Escherichia coli
  Inhibition: 7.22%

## Cc1cc(C(=O)Nc2cnn(Cc3ccc(Cl)cc3Cl)c2)no1
Staphylococcus aureus
  Inhibition: 4.82%
Escherichia coli
  Inhibition: 8.52%

## Cc1ccc2cc(C3NC(=O)c4ccccc4N3)c(Cl)nc2c1 (configuration not stated)
Staphylococcus aureus
  Inhibition: 11.87%
Escherichia coli
  Inhibition: 10.17%

## CNc1snc(C)c1C(=O)NCCOc1ccc(OC)cc1
Staphylococcus aureus
  Inhibition: 18.31%
Escherichia coli
  Inhibition: 5.8%

## CCOc1ccccc1C(=O)Nc1cccc(-c2nc3ncccn3c2C)c1
Staphylococcus aureus
  Inhibition: 2.54%
Escherichia coli
  Inhibition: 10.22%

## OCc1ccc(-c2cncc(Nc3cccc(Cl)c3)c2)cc1
Staphylococcus aureus
  Inhibition: 14.66%
Escherichia coli
  Inhibition: 10.9%

## COc1ccc(-c2cncc3ccc(C(=O)NCCCn4ccnc4)nc23)cc1
Staphylococcus aureus
  Inhibition: 13.71%
Escherichia coli
  Inhibition: 12.75%

## Clc1ccc(CCNc2cc(-c3ccccc3)nc3ncnn23)cc1
Staphylococcus aureus
  Inhibition: 16.06%
Escherichia coli
  Inhibition: 4.96%

## CCCCc1ccc(C(=O)Nc2nccc3ccccc23)nc1
Staphylococcus aureus
  Inhibition: 5.7%
Escherichia coli
  Inhibition: -0.87%

## CC1CS(=O)(=O)CCN1/N=C/c1ccc([N+](=O)[O-])o1 (configuration not stated) [NIFURTIMOX]
Staphylococcus aureus
  Inhibition: 33.42%
Escherichia coli
  Inhibition: 6%

## CC1=Nc2ccc(Cl)cc2C(O)(c2ccc(C)cc2)N1CCN1CCCCC1 (configuration not stated)
Staphylococcus aureus
  Inhibition: 19.52%
Escherichia coli
  Inhibition: 11.5%

## O=C(Nc1nc(-c2ccccn2)cs1)C1CC1c1ccccc1F (configuration not stated)
Staphylococcus aureus
  Inhibition: 16.77%
Escherichia coli
  Inhibition: 3.89%

## CCC(C)NC(=O)c1ccc(NC(=O)C2(c3ccccc3)CCCC2)cc1 (configuration not stated)
Staphylococcus aureus
  Inhibition: 13.32%
Escherichia coli
  Inhibition: -4.39%

## CS(=O)(=O)N1CCC(CCn2nc(Cc3cccc4ccccc34)c3c(N)ncnc32)CC1
Staphylococcus aureus
  Inhibition: 11.8%
Escherichia coli
  Inhibition: -2.01%

## CC(=O)Nc1ccc(-c2noc(CC3CCCN(Cc4cccc(F)c4C)C3)n2)cc1 (configuration not stated)
Staphylococcus aureus
  Inhibition: 14.07%
Escherichia coli
  Inhibition: 3.97%

## Cc1cnc(N2CCN[C@@H](Cc3ccccc3)C2)nc1Oc1ccc(-n2ccnc2)cc1.Cl
Staphylococcus aureus
  Inhibition: 11.48%
Escherichia coli
  Inhibition: -1.63%

## O=C1Nc2ccc(Br)cc2C12NCCc1c2[nH]c2ccccc12 (configuration not stated)
Staphylococcus aureus
  Inhibition: 8.87%
Escherichia coli
  Inhibition: 4.53%

## Cc1cccc(NC(=O)c2cc(S(=O)(=O)N(C)c3ccc(F)cc3)ccc2Cl)n1
Staphylococcus aureus
  Inhibition: 12.32%
Escherichia coli
  Inhibition: 7.88%

## COc1cccc(OCC(=O)c2ccc(Br)cc2)c1
Staphylococcus aureus
  Inhibition: -13.25%
Escherichia coli
  Inhibition: -7.45%

## COc1ccc(-c2cc(NC(=O)c3ccc(F)cc3Cl)ccc2OC)cc1
Staphylococcus aureus
  Inhibition: 17.79%
Escherichia coli
  Inhibition: 8.24%

## COC(=O)c1ccc(F)cc1NS(=O)(=O)c1cccc(-c2cnn(Cc3ccccc3)c2)c1
Staphylococcus aureus
  Inhibition: 11.02%
Escherichia coli
  Inhibition: 13.23%

## c1ccc(Oc2ccc(-c3cc(CN4CCOCC4)[nH]n3)cc2)cc1
Staphylococcus aureus
  Inhibition: 15.12%
Escherichia coli
  Inhibition: 2.47%

## COc1ccc(N(CCc2cccc(C)n2)C(=O)C2CCCCC2)cc1
Staphylococcus aureus
  Inhibition: 4%
Escherichia coli
  Inhibition: 3.67%

## CC1=Nc2ccc(Cl)cc2C(c2ccccc2)N1CCNC(=O)CN(C)C (configuration not stated)
Staphylococcus aureus
  Inhibition: 20.65%
Escherichia coli
  Inhibition: 6.95%

## O=C(NCCc1ccccc1)c1cc(-c2cccnc2)cnc1NCC1CC1
Staphylococcus aureus
  Inhibition: 6.31%
Escherichia coli
  Inhibition: 1.84%

## COc1cc2ncnc(NC3CCN(Cc4ccccc4)CC3)c2cc1OC
Staphylococcus aureus
  Inhibition: 7.78%
Escherichia coli
  Inhibition: -0.93%

## CC(C)(C)OC(=O)N1CCN(c2cc(-c3ccc(Oc4ccccc4)cc3)n[nH]2)CC1
Staphylococcus aureus
  Inhibition: 17.78%
Escherichia coli
  Inhibition: 7.28%

## CC(C(=O)N1CCCC1)N1CCN(S(=O)(=O)c2ccc(C(C)(C)C)cc2)CC1 (configuration not stated)
Staphylococcus aureus
  Inhibition: 8.1%
Escherichia coli
  Inhibition: -2.16%

## Cc1cc2nc(NC(=O)C(C)(C)C)nc(Cl)c2n1Cc1ccc(Cl)cc1
Staphylococcus aureus
  Inhibition: 7.77%
Escherichia coli
  Inhibition: 0.73%

## CC1CCCN(C(=O)C(C)Nc2cc(Cl)ccc2N2CCOCC2)C1 (configuration not stated)
Staphylococcus aureus
  Inhibition: 20.88%
Escherichia coli
  Inhibition: 9.44%

## Cc1cc(C(=O)Nc2ccc(-c3ccccc3)cc2)no1
Staphylococcus aureus
  Inhibition: 16.2%
Escherichia coli
  Inhibition: 12.13%

## Cc1ccc2nc(Cl)c(CNCc3cccs3)cc2c1
Staphylococcus aureus
  Inhibition: 2.71%
Escherichia coli
  Inhibition: -1.94%

## CCS(=O)(=O)N(Cc1ccco1)Cc1cc2ccc(C)cc2nc1O
Staphylococcus aureus
  Inhibition: 9.79%
Escherichia coli
  Inhibition: -2.16%

## CCOc1ccc2cc(-c3nn(C(C)(C)C)c(N)c3C(N)=O)cnc2c1.Cl
Staphylococcus aureus
  Inhibition: 14.66%
Escherichia coli
  Inhibition: 7.93%

## Nc1cccnc1Nc1ccc(Cl)cc1
Staphylococcus aureus
  Inhibition: 2.93%
Escherichia coli
  Inhibition: -1.63%

## Cc1ccc(S(=O)(=O)Nc2ccc(CN3CCN(C(=O)c4cccc(C#N)c4)CC3)cc2)cc1
Staphylococcus aureus
  Inhibition: 8.99%
Escherichia coli
  Inhibition: 3.52%

## COc1ccc(-c2cnc3cnc(-c4cccc(OC(C)C)c4)cn23)cc1
Staphylococcus aureus
  Inhibition: 6.79%
Escherichia coli
  Inhibition: 4.77%

## Nc1ncnc2[nH]nc(Cc3cccc4ccccc34)c12
Staphylococcus aureus
  Inhibition: 12.91%
Escherichia coli
  Inhibition: 7.05%

## Cc1ccc(-c2nc(CN(Cc3ccccn3)C(C)C)cs2)o1
Staphylococcus aureus
  Inhibition: 63.05%
Escherichia coli
  Inhibition: 8.22%

## CN1CCCC1CCO[C@](C)(c1ccccc1)c1ccc(Cl)cc1.O=C(O)/C=C/C(=O)O (some centres not stated)
Staphylococcus aureus
  Inhibition: 18.42%
Escherichia coli
  Inhibition: 10.75%

## COc1cc(C2=NCCN2)ccc1-n1cc(-c2cccc(C3=NCCN3)c2)nn1.O=CO.O=CO
Staphylococcus aureus
  Inhibition: 1.49%
Escherichia coli
  Inhibition: 8.11%

## Cc1cc(Nc2ccncc2)n2nc(C)c(-c3ccccc3Cl)c2n1
Staphylococcus aureus
  Inhibition: 12.68%
Escherichia coli
  Inhibition: 7.54%

## COc1ccc2nc(C)cc(OCC(=O)Nc3ccccc3OC)c2c1
Staphylococcus aureus
  Inhibition: 18.5%
Escherichia coli
  Inhibition: 13.22%

## COc1nc2ccc(Br)cc2cc1[C@@H](c1ccccc1)[C@@](O)(CCN(C)C)c1cccc2ccccc12.O=C(O)C(F)(F)F
Staphylococcus aureus
  Inhibition: 17.15%
Escherichia coli
  Inhibition: 2.08%

## Nc1ncnc2c1c(Cc1cccc3ccccc13)nn2CC1CCNCC1
Staphylococcus aureus
  Inhibition: -11.63%
Escherichia coli
  Inhibition: -7.67%

## CCN(CC)C(=O)N1CCN(C)CC1 [DIETHYLCARBAMAZINE]
Staphylococcus aureus
  Inhibition: 20.12%
Escherichia coli
  Inhibition: 7.97%

## COc1ccc(-c2cnc3ccc(NCc4ccc(S(N)(=O)=O)cc4)nn23)cn1
Staphylococcus aureus
  Inhibition: 19.01%
Escherichia coli
  Inhibition: 10.16%

## O=C(Cn1ccnc1[N+](=O)[O-])NCc1ccccc1 [BENZNIDAZOLE]
Staphylococcus aureus
  Inhibition: 21.81%
Escherichia coli
  Inhibition: 9.92%

## FC(F)(F)c1cccc(-c2nc3c(NCc4ccncc4)nccc3[nH]2)c1
Staphylococcus aureus
  Inhibition: 9.41%
Escherichia coli
  Inhibition: 5.83%

## CCCCS(=O)(=O)Nc1ccc2cnn(C)c2c1
Staphylococcus aureus
  Inhibition: 17.72%
Escherichia coli
  Inhibition: 10.93%

## COc1cc(C2=NCCN2)ccc1-c1cn(-c2cccc(C3=NCCN3)c2)nn1
Staphylococcus aureus
  Inhibition: 19.96%
Escherichia coli
  Inhibition: 14.41%

## Cl.NCC(c1cccs1)S(=O)(=O)c1ccccc1 (configuration not stated)
Staphylococcus aureus
  Inhibition: 11.05%
Escherichia coli
  Inhibition: -0.69%

## Cc1nn(C)cc1C(C)Nc1nncc(-c2ccc(C(F)(F)F)cc2)n1 (configuration not stated)
Staphylococcus aureus
  Inhibition: 2.57%
Escherichia coli
  Inhibition: 3.9%

## N#Cc1nc(-c2ccccc2F)oc1NCCc1ccccc1
Staphylococcus aureus
  Inhibition: 7.55%
Escherichia coli
  Inhibition: 2.58%

## COc1ccc(C2CC(c3cccs3)=NN2C(=O)c2ccco2)cc1OC (configuration not stated)
Staphylococcus aureus
  Inhibition: 19.66%
Escherichia coli
  Inhibition: 11.75%

## O=C(Nc1ccccc1-c1nc2c(C(=O)O)cccc2o1)c1ccccc1
Staphylococcus aureus
  Inhibition: 12.25%
Escherichia coli
  Inhibition: -2.2%

## O=C(NCCc1ccn(-c2ccccc2)n1)C1CCCCC1
Staphylococcus aureus
  Inhibition: 6.55%
Escherichia coli
  Inhibition: 2.39%

## O=C(Nc1ccnc(-c2cccnc2)n1)c1cc(C(F)(F)F)cc(C(F)(F)F)c1
Staphylococcus aureus
  Inhibition: 15.63%
Escherichia coli
  Inhibition: 6.19%

## Cc1ccc(NC(=O)c2nc[nH]c2C(=O)Nc2nc3ccccc3[nH]2)c(C)c1
Staphylococcus aureus
  Inhibition: 23.22%
Escherichia coli
  Inhibition: 12.12%

## CCOc1ccc2cc(-c3nn(CC4CCN(C)CC4)c4ncnc(N)c34)ccc2c1.Cl
Staphylococcus aureus
  Inhibition: 18.54%
Escherichia coli
  Inhibition: 8.02%

## Nc1ncc(-c2ccc(C(F)(F)F)nc2)cc1-c1ccc(C(F)(F)F)nc1
Staphylococcus aureus
  Inhibition: 3.63%
Escherichia coli
  Inhibition: 7.53%

## COC(=O)C1=C(C)NC(C)=C(C(=O)OC(C)C)C1c1cccc2nonc12 (configuration not stated) [ISRADIPINE]
Staphylococcus aureus
  Inhibition: 3.78%
Escherichia coli
  Inhibition: -1.04%

## c1coc(CNc2nc(N3CCCCC3)nc3ccccc23)c1
Staphylococcus aureus
  Inhibition: 13.52%
Escherichia coli
  Inhibition: 5.17%

## Cc1cc2ccccc2n1CC(=O)N1CC(C(=O)N2CCCCC2)Oc2ccccc21 (configuration not stated)
Staphylococcus aureus
  Inhibition: 16.51%
Escherichia coli
  Inhibition: 10.52%

## CC1COC2(CCN(c3nc(=O)c4cc(C(F)(F)F)cc([N+](=O)[O-])c4s3)CC2)O1 (configuration not stated)
Staphylococcus aureus
  Inhibition: 16.17%
Escherichia coli
  Inhibition: 4.14%

## C[C@H](c1ccc2c(c1)CCCC2)N(C)c1ncc2c(N)nc(N)nc2n1
Staphylococcus aureus
  Inhibition: 64.04%
Escherichia coli
  Inhibition: 11.2%

## N=C(N)c1ccc(-c2cc(-c3ccccc3)on2)cc1
Staphylococcus aureus
  Inhibition: 23.63%
Escherichia coli
  Inhibition: 12.9%

## CN(C)c1cc(NC(=O)Nc2ccccc2)c2ccccc2n1
Staphylococcus aureus
  Inhibition: 12.79%
Escherichia coli
  Inhibition: 6.08%

## CCCCN(CCCC)c1c(C#N)cc(S(=O)(=O)Nc2ccccc2)cc1C#N
Staphylococcus aureus
  Inhibition: 3.78%
Escherichia coli
  Inhibition: -2.29%

## Cl.Cl.Cl.NS(=O)(=O)c1cncc(-c2ccc3nccc(-c4cn[nH]c4)c3n2)c1
Staphylococcus aureus
  Inhibition: 9.83%
Escherichia coli
  Inhibition: 6.62%

## O=C(N[C@H](Cc1ccccc1)C(=O)Nc1ccccc1N1CCOCC1)c1cccs1
Staphylococcus aureus
  Inhibition: 14.16%
Escherichia coli
  Inhibition: 8.05%

## O=C(OCc1ccccc1)N1CCC(c2cc(-c3ccncc3)c(-c3ccc(F)cc3)[nH]2)CC1
Staphylococcus aureus
  Inhibition: 3.21%
Escherichia coli
  Inhibition: 4.05%

## CNC(=O)c1nn(C)c2c1C(C)(C)Cc1cnc(Nc3ccc(N4CCN(C)CC4)cc3)nc1-2 [MILCICLIB]
Staphylococcus aureus
  Inhibition: 15.75%
Escherichia coli
  Inhibition: 10.4%

## Nc1ccc(C(=O)Nc2ccc(-c3nc4ccccc4o3)cc2)cc1
Staphylococcus aureus
  Inhibition: 11.63%
Escherichia coli
  Inhibition: 11.29%

## Cc1noc(C)c1C(=O)N1CCCC(c2[nH]c3c(C)cccc3c2-c2ccncc2)C1 (configuration not stated)
Staphylococcus aureus
  Inhibition: 19.72%
Escherichia coli
  Inhibition: 12.41%

## Cc1ccccc1CN1CCC(O)(c2ccc(Cl)c(C(F)(F)F)c2)CC1
Staphylococcus aureus
  Inhibition: 17.37%
Escherichia coli
  Inhibition: 4.77%
